In all, about 4,400 compounds went through this assay and about 390 (8.9%) showed an effect of 50% or more. The list comes from a sample in which strong results are over-represented; it also holds similar structures and randomly drawn compounds.
These compounds were tested on Trypanosoma brucei (assay: DNDI: Inhibition of Human African Trypanosomiasis, SBRI 427, in vitro at 2 ug.mL-1).
Assay type: functional
For `COc1ccc(-c2nc(CNCC3CCCCC3)co2)cc1`, the “% inhibition” value was 10%. In the case of `COc1ccc(CN/C(=N\O)c2ccc(C)nc2Oc2cc(Cl)ccc2Cl)cc1`, the “% inhibition” value is reported as 14%. For `CC1CC(C)CN(/C(=N\O)c2ccnc(Oc3ccc(F)c(F)c3)c2)C1` (configuration not stated), the “% inhibition” value was 5%. In the case of `CC1CCC(N/C(=N\O)c2ccc(Oc3ccc(-n4ccnc4)cc3)nc2)CC1` (configuration not stated), the “% inhibition” value is reported as 21%. With `COc1cc(CN(C)Cc2coc(-c3ccccc3C)n2)cc(OC)c1OC` the “% inhibition” value was -15%. In the case of `CCc1ccc(Oc2ccc(/C(=N/O)N3CCOCC3)cn2)cc1`, the “% inhibition” value is reported as 3%. `Cc1ccc(/C(=N/O)N2CC=CC2)c(Oc2cccc3ccc(C)nc23)n1` was tested, and the “% inhibition” value was 28%. For `CCC(CC)NCc1coc(-c2ccc(OC)cc2)n1`, the “% inhibition” value was -11%. For `O/N=C(\NCc1cc(F)ccc1F)c1cccnc1Oc1ccc(F)cc1`, the “% inhibition” value was -3%. `CCCCN(CCCC)CCCNCc1coc(-c2ccc(C)cc2)n1` was tested, and the “% inhibition” value was 53%. For `CCOc1ccccc1CN/C(=N\O)c1cccnc1OC1CCC1`, the “% inhibition” value was 5%. For `Cc1cc(C)cc(Oc2nc(C)ccc2/C(=N/O)NCCN2CCOCC2)c1`, the “% inhibition” value was 15%. For `Cc1ccc(Oc2cc(/C(=N/O)N3CCCCCC3)ccn2)c(C)c1`, the “% inhibition” value was 98%. `Cc1cc(C)cc(CN/C(=N\O)c2ccc(C)nc2Oc2cc(Cl)ccc2Cl)c1` was tested, and the “% inhibition” value was 64%. In the case of `O/N=C(\NC1CCc2ccccc21)c1ccc(Oc2ccc(-n3ccnc3)cc2)nc1` (configuration not stated), the “% inhibition” value is reported as -1%. With `CSc1ccc(Oc2cc(/C(=N/O)N3CC(C)CC(C)C3)ccn2)cc1` (configuration not stated) the “% inhibition” value was 18%. For `O/N=C(/c1cccnc1OCc1ccccc1)N1CCSCC1`, the “% inhibition” value was 13%. In the case of `COc1cccc(-c2nc(CN3CCN(c4ccccc4)CC3)co2)c1`, the “% inhibition” value is reported as 15%. With `COc1ccc(CN/C(=N\O)c2ccc(Oc3cccc4c3CCCC4)nc2)cc1` the “% inhibition” value was 32%. With `C=CCc1ccc(Oc2nc(C)ccc2/C(=N/O)N2CCN(CC=C)CC2)c(OC)c1` the “% inhibition” value was 68%. For `O/N=C(\NCc1cc(F)ccc1F)c1cccnc1Oc1ccc(Cl)cc1`, the “% inhibition” value was 12%. For `CCOC(=O)C1CCCCN1Cc1coc(-c2ccccc2C)n1` (configuration not stated), the “% inhibition” value was 1%. For `O=C(c1ccco1)N1CCN(Cc2coc(-c3ccccc3F)n2)CC1`, the “% inhibition” value was 4%. In the case of `N#CCCN(Cc1coc(-c2ccc(Br)cc2)n1)CC1CCCO1` (configuration not stated), the “% inhibition” value is reported as 11%. For `CCc1ccc(Oc2ccc(/C(=N/O)NC(CC)CC)cn2)cc1`, the “% inhibition” value was 7%. With `CC(C)c1ccc(Oc2ncccc2/C(N)=N/O)cc1` the “% inhibition” value was 16%. For `CC1CCC(C)N1/C(=N\O)c1cccnc1Oc1ccc(-n2cncn2)cc1` (configuration not stated), the “% inhibition” value was 9%. `CCC(CC)N/C(=N\O)c1ccnc(Oc2ccc(OC)cc2)c1` was tested, and the “% inhibition” value was 97%. `Cc1ccc(Oc2ccc(/C(=N/O)N3CCN(c4ccccc4)CC3)cn2)c(C)c1` was tested, and the “% inhibition” value was 18%. In the case of `CCN(CC)c1cccc(Oc2ncccc2/C(=N/O)NCC2CC2)c1`, the “% inhibition” value is reported as 6%. `CCC(C)(C)N/C(=N\O)c1ccc(Oc2ccc3oc4ccccc4c3c2)nc1` was tested, and the “% inhibition” value was 97%. With `FC(F)(F)c1ccc(-c2nc(CNCc3ccccc3C(F)(F)F)co2)cc1` the “% inhibition” value was 0%. For `CCOc1ccccc1CN/C(=N\O)c1cccnc1Oc1c(F)cccc1F`, the “% inhibition” value was 41%. For `O/N=C(\NCC1CCCO1)c1cccnc1OCC1CCCCC1` (configuration not stated), the “% inhibition” value was 5%. `CC(CCc1ccccc1)NCc1coc(-c2ccccc2Cl)n1` (configuration not stated) was tested, and the “% inhibition” value was 8%. With `COc1ccc(-c2nc(CNCc3ccc(C(F)(F)F)cc3)co2)cc1` the “% inhibition” value was 2%. `O/N=C(\NC1CCC1)c1ccc(Oc2ccc3oc4ccccc4c3c2)nc1` was tested, and the “% inhibition” value was 94%. With `CCc1ccc(Oc2ncccc2/C(=N/O)N2CCN(C)CC2)cc1` the “% inhibition” value was -4%. For `CCOc1ccc(-c2nc(Cn3nc(N)cc3-c3ccccc3)co2)cc1`, the “% inhibition” value was -17%. In the case of `CN(Cc1cccnc1)Cc1coc(-c2ccc(Cl)cc2Cl)n1`, the “% inhibition” value is reported as 36%. `c1ccc(N2CCN(Cc3coc(-c4ccco4)n3)CC2)nc1` was tested, and the “% inhibition” value was 4%. In the case of `Cc1ccc(/C(=N/O)NCc2cc(F)cc(F)c2)c(Oc2cc(Cl)ccc2Cl)n1`, the “% inhibition” value is reported as 76%. For `O/N=C(\NCc1cccnc1)c1cccnc1Oc1ccc(F)cc1`, the “% inhibition” value was 2%. `FC(F)(F)c1ccc(CNCc2coc(-c3cccc4ccccc34)n2)cc1` was tested, and the “% inhibition” value was 3%. In the case of `CC1(C)Cc2cccc(Oc3ccc(/C(=N/O)NC4CCc5ccccc54)cn3)c2O1` (configuration not stated), the “% inhibition” value is reported as 10%. `Cc1ccc(-c2nc(CNC34C[C@H]5C[C@@H](C3)C[C@@H](C4)C5)co2)cc1` was tested, and the “% inhibition” value was 90%. In the case of `COc1ccccc1CN/C(=N\O)c1ccc(C)nc1Oc1cc(Cl)ccc1Cl`, the “% inhibition” value is reported as 100%. `Cc1ccc(CN/C(=N\O)c2ccc(Oc3cc(Cl)ccc3Cl)nc2)o1` was tested, and the “% inhibition” value was 9%. For `Cc1cc(C)cc(Oc2nc(C)ccc2/C(=N/O)N2CCCc3ccccc32)c1`, the “% inhibition” value was 53%. `CCN(Cc1ccccc1)Cc1coc(-c2ccc(OC)cc2)n1` was tested, and the “% inhibition” value was -11%. For `CCOc1ccccc1CN/C(=N\O)c1cccnc1Oc1cc(C)cc(C(C)C)c1`, the “% inhibition” value was -4%. With `c1ccc(CN2CCC(NCc3coc(-c4cccc5ccccc45)n3)CC2)cc1` the “% inhibition” value was 66%. In the case of `COc1ccc(-c2nc(CN(C)C3CCN(Cc4ccccc4)C3)co2)cc1` (configuration not stated), the “% inhibition” value is reported as -9%. In the case of `COc1ccc(OC)c(NCc2coc(-c3ccc(C)cc3)n2)c1`, the “% inhibition” value is reported as 0%. With `CC(C)c1cccc(Oc2cc(/C(=N/O)N3CCN(c4ccccc4)CC3)ccn2)c1` the “% inhibition” value was 86%. In the case of `COc1cc(C)ccc1Oc1nc(C)ccc1/C(=N/O)NCC1CCCCC1`, the “% inhibition” value is reported as 0%. `N#CCCN(Cc1coc(-c2ccc(Cl)cc2Cl)n1)C1CCCCC1` was tested, and the “% inhibition” value was 3%. In the case of `COCC(C)NCc1coc(-c2ccccc2Cl)n1` (configuration not stated), the “% inhibition” value is reported as -6%. With `Cc1cc(C)cc(CN/C(=N\O)c2ccc(C)nc2Oc2ccc(C)cc2C)c1` the “% inhibition” value was 18%. With `CSc1ccc(Oc2nc(C)ccc2/C(=N/O)N(C)c2ccccc2)cc1C` the “% inhibition” value was 5%. For `COc1ccc(Oc2ncccc2/C(=N/O)NCc2ccccc2F)cc1`, the “% inhibition” value was 70%. In the case of `Clc1ccc(-c2nc(CNC3CCc4ccccc43)co2)c(Cl)c1` (configuration not stated), the “% inhibition” value is reported as -4%. With `CSc1ccccc1Oc1ncccc1/C(=N/O)N1CCN(c2ccc(F)cc2)CC1` the “% inhibition” value was 19%. In the case of `Cc1cccc(Oc2nc(C)ccc2/C(=N/O)NCc2ccccc2)c1`, the “% inhibition” value is reported as 6%. For `COc1ccc(-c2nc(CNCc3cccc(C(F)(F)F)c3)co2)cc1`, the “% inhibition” value was -13%. For `Cc1cc(C)cc(Oc2ccc(/C(=N/O)n3cnc(C)c3)cn2)c1`, the “% inhibition” value was 1%. In the case of `COC(CN(C)Cc1coc(-c2ccc(Br)cc2)n1)OC`, the “% inhibition” value is reported as 4%. For `CCN(Cc1coc(-c2cccc(OC)c2)n1)c1cccc(C)c1`, the “% inhibition” value was -18%. With `O/N=C(/c1cccnc1OCc1ccccc1F)N1CCCc2ccccc21` the “% inhibition” value was -20%. For `Cc1cc(N)nn1Cc1coc(-c2cccc3ccccc23)n1`, the “% inhibition” value was 25%. For `Cc1ccc(-c2nc(Cn3ccnc3C(C)C)co2)cc1`, the “% inhibition” value was 39%. `Cc1ccccc1-c1nc(CNC2CCN(Cc3ccccc3)C2)co1` (configuration not stated) was tested, and the “% inhibition” value was 30%.
